Results from PubChem BioAssay (NCI).
Several values for one entry are separate records, joined by “and”; a condition that tells them apart may be missing. Equal values may be shown once. This is part of a sample that, as a whole, favours compounds with a hit. Of some 83,000 tested, about 20% had one in any assay.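 The test compound was applied at a single concentration to cells in 96-well plates for 48 hours, and percent growth was recorded.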 A number with no mark means an inactive call. Activity calls are given as the source filed them. How the source made its calls: active means growth percent below 10; inactive means the rest.

system: MDA-MB-468 breast; experiment: NCI-60 one-dose screen, 48 h (100 = growth as untreated, 0 = no growth, -100 = all killed); details: 10 µM unless noted

| SMILES | growth |
| --- | --- |
| NC(=O)c1ncn([C@@H]2O[C@H](CO)[C@@H](O)[C@H]2O)n1 | 83.7% |
| CC(=O)C1CCC2C3CC(C)=C4CC(O)CCC4(C)C3CCC12C (stereo not drawn) | 109% |
| COc1cccc(-c2nn(-c3ccccc3)cc2-c2ccnc(NCCNC(=O)Nc3ccccc3)c2)c1 | 49.7% |
| CCNC(=O)C1CCCN1C(=O)C(CCCN=C(N)N)NC(=O)C(CC(C)C)NC(=O)C(CC(C)C)NC(=O)C(Cc1ccc(O)cc1)NC(=O)C(CO)NC(=O)C(Cc1c[nH]c2ccccc12)NC(=O)C(Cc1cnc[nH]1)NC(=O)C1CCC(=O)N1 (stereo not drawn) | 87.4% |
| CN1CCN(c2ccc(NC(=O)c3cncnc3Nc3ccc(OCc4cccc(F)c4)c(Cl)c3)cc2)CC1 | 71.8% |
| CCCCN1CCCC[C@@H]1C(=O)N[C@H](C(=O)N(C)[C@H](CCc1nc(C(=O)N[C@@H](Cc2ccccc2)C[C@H](C)C(=O)OC)cs1)C(C)C)C(C)C | 22.3% |
| O=CC(OC(=O)c1ccccc1)C(OC(=O)c1ccccc1)C(COC(c1ccccc1)(c1ccccc1)c1ccccc1)OC(=O)c1ccccc1 (stereo not drawn) | 74.6% |
| CS(=O)(=O)c1nccc(-c2c(-c3ccc(F)c(OCc4ccccc4)c3)nc3sccn23)n1 | -68.8% (active) |
| CCc1ccc(C(=O)/C=C/C23c4ccccc4C(c4ccccc42)C2C(=O)NC(=O)C23)cc1 (stereo not drawn) | -15.9% (active) |
| COC(=O)C1(NC(=O)CNC(=O)OCc2ccccc2)CCCC1 | 96.1% |
| O=c1cc(Cl)nc2ccccn12 | 107% |
| CC1CN(CC(O)c2ccc(Br)cc2)CCO1 (stereo not drawn) | 115% |
| COc1cc(-c2cc(-c3nc4ccc(Cl)cc4[nH]3)[nH]n2)cc(OC)c1OC | 35.9% |
| COc1cc(/C=C/C(=O)Nc2cccnc2Nc2ccc(F)cc2)cc(OC)c1OC | 97.4% |
| CC(=O)OC[C@H]1OC(Sc2sc(C(=O)c3ccc(C)cc3)c(N)c2-c2nc3ccccc3s2)[C@H](OC(C)=O)[C@@H](OC(C)=O)[C@@H]1OC(C)=O (stereo partly drawn) | 75.4% |
| CCC1C[N+]2=C(c3cc(OC)c(OC)cc3CC2)c2c1cc1n2CCc2cc(OC)c(OC)cc2-1 (stereo not drawn) | 1.92% (active) |
| O=C(O)c1ccc(=O)[nH]n1 | 123% |

| SMILES | growth |
| --- | --- |
| COC(=O)c1nc(-c2ccccc2)oc1S(=O)(=O)Cc1ccccc1 | 59.3% |
| CSC1=NC(=Nc2c(C)cccc2C)C2(CCC(C(C)(C)C)CC2)N1c1ccc(Cl)cc1 (stereo not drawn) | 38.3% |
| O=C(/C=C/c1ccc(C(F)(F)F)cc1)c1ccc(Nc2nc(NCCO)nc(N3CCOCC3)n2)cc1 | 20.4% |
| Clc1cccc(Cl)c1/C=C/c1cc(/C=C/c2c(Cl)cccc2Cl)[nH]n1 | 12.4% |
| CCN(CC)CCNc1ccc(CO)c2oc3cc(Cl)ccc3c(=O)c12 | 68.1% |
| CSc1nc(N)c2c(n1)N(C)C=NS2(=O)=O | 107% |
| COc1cccc(-c2nc3sccn3c2-c2ccnc(NCCNC(=O)c3ccccc3)n2)c1 | 79.4% |
| Cc1nc2scc(-c3ccccc3)n2c(=O)c1CCO | 101% |
| COc1cc(-c2csc(NC(=O)c3cc(-n4cnc(C)c4)cc(C(F)(F)F)c3)n2)cc(OC)c1OC | 78.4% |
| O=C(CCCCNC(=O)c1nc(-c2ccccc2)n(-c2ccccc2)n1)NO | 55.4% |
| CC(C)(C)Nc1nc2c(OCCc3ccccc3)cccn2c1-c1ccc(Cl)cc1 | -22.4% (active) |
| CCCCN(CCCC)C(=O)[C@H](CC)[C@@H]1CC[C@@H](C)[C@@H]([C@H](C)[C@@H](O)[C@@H](C)C(=O)[C@H](CC)C2O[C@]3(C=CC(=O)[C@]4(CC[C@@](C)([C@H]5CC[C@](O)(CC)[C@H](C)O5)O4)O3)[C@H](C)C[C@@H]2C)O1 (stereo partly drawn) | -11.5% (active) |
| O=C1/C(=C/c2ccc(-c3cccc(C(F)(F)F)c3)o2)SC(=S)N1CCc1ccc(O)cc1 | 95% |
| CCn1cc(C(=O)N/N=C/c2ccc(Br)cc2)c(=O)c2cc(F)c(N3CCNC(C)C3)c(F)c21 (stereo not drawn) | 82.5% |
| CC(C)NCC(O)c1ccc(O)c(O)c1 (stereo not drawn) | 89.3% and 104% and 97.9% |
| CCCCCCn1c(-c2ccc(C(=O)O/N=C(\N)c3ccc4c(c3)OCO4)cc2)nc(-c2ccccc2)c1-c1ccccc1 | 43.4% |
